For assay [1], the system named is DLD1. Description: cell viability (CellTiter-Glo) relative to plate median (fraction of plate median); higher = more viable cells. The note with it: 5 µM; treatment time 24 h; reporter: 7TFP. The essentials:
(§1)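 Two independent replicates were averaged for each reported value. Library compounds were applied at a final 5 µM for 24 h to colorectal cancer cell lines stably expressing lentiviral TCF/Wnt firefly luciferase reporters. Firefly luciferase or CellTiterGlo luminescence from each well was normalised to the plate median.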
For orientation: Cellular ATP, detected with luciferase, serves as a proxy for viable cell number.

In assay [2] the test system is HCT116. The assay is described as above. To be noted: 5 µM; treatment time 24 h; reporter: TCF4/Wnt. In a few lines: as §1
Assay [3] relates to SW480. The assay is described as above. The note with it: 5 µM; treatment time 24 h; reporter: 7TFP. The essentials:
as §1

Assay [4] relates to DLD1. Briefly: TCF/Wnt firefly luciferase reporter signal relative to plate median (fraction of plate median); higher = higher Wnt reporter signal. The note with it: 5 µM; treatment time 24 h; reporter: 7TFP. The essentials:
as §1
(In general: Reporter assays use an easily measured gene product as a stand-in for the process of interest.)

For assay [5], the system named is SW480. The assay is described as above. The note with it: 5 µM; treatment time 24 h; reporter: 7TFP. The essentials:
as §1

± gives the standard deviation of the averaged measurements.

With `CC(=O)Oc1cc(C)c2c(c1C=O)Oc1c(c(C)c(OC(C)=O)c3c1C(OC(C)=O)OC3=O)OC2=O` (stereo not given), the cell viability in assay [1] is 1.025 ± 0.0071; in assay [2], 0.949 ± 0.039; in assay [3] it was 1.04 ± 0.063. For the same molecule, the “TCF/Wnt firefly luciferase reporter signal” value in assay [4] turned out to be 0.875 ± 0.084; in assay [5] it was 1.01 ± 0.099.

Turning to `CC1=Nc2ccc(Cl)cc2S(=O)(=O)N1`, the cell viability in assay [1] turned out to be 0.946 ± 0.016; in assay [2] it was 1.06 ± 0.12; in assay [3] it was 0.975 ± 0.05. Besides, the “TCF/Wnt firefly luciferase reporter signal” value is 1.135 ± 0.0071 in assay [4] and 0.86 ± 0.14 in assay [5].

As for `O=C1CC2(CCCC2)CC(=O)N1CCCCN1CCN(c2ncccn2)CC1`, the values for the cell viability in assay [1], in assay [2] and in assay [3] were 1.02 ± 0.028, 0.895 ± 0.14 and 0.995 ± 0.021, respectively. Also, the results for the “TCF/Wnt firefly luciferase reporter signal” value in assay [4] and in assay [5] were 1.07 ± 0.078 and 1.08 ± 0.021, respectively.

Regarding `COc1cc(/C=C/C(=O)CC(=O)/C=C/c2ccc(O)c(OC)c2)ccc1O`, the figures for the cell viability in assay [1], in assay [2] and in assay [3] were 1.02 ± 0.061, 1.02 ± 0.093 and 1.05 ± 0.014, respectively. The figures for the “TCF/Wnt firefly luciferase reporter signal” value in assay [4] and in assay [5] were 1.13 ± 0.14 and 0.982 ± 0.14, respectively.

Regarding `COc1cccc(O)c1O`, the cell viability in assay [1] was 0.938 ± 0.059; in assay [2], 0.905 ± 0.11; in assay [3] it was 0.942 ± 0.0028. The “TCF/Wnt firefly luciferase reporter signal” value in assay [4] amounted to 0.96 ± 0.099; in assay [5] it was 0.978 ± 0.088.

`CCC(O)CC1CCC(C(C)C(=O)OC(C)CC2CCC(C(C)C(=O)O)O2)O1` (stereo not given) [Bonactin]: the cell viability in assay [1] amounted to 0.944 ± 0.027; in assay [2] it was 0.941 ± 0.11; in assay [3] it was 0.974 ± 0.0014. For the same molecule, the “TCF/Wnt firefly luciferase reporter signal” value came out at 0.962 ± 0.054 in assay [4] and 0.87 ± 0.12 in assay [5].

`Nc1ccc(S(=O)(=O)O)cc1.Nc1ccc(S(=O)(=O)O)cc1.[Zn]`: the cell viability in assay [1] was 1.08 ± 0.18; in assay [2], 1.01 ± 0.049; in assay [3], 1.105 ± 0.0071. Besides, the “TCF/Wnt firefly luciferase reporter signal” value in assay [4] worked out at 1.03 ± 0.12; in assay [5], 1.015 ± 0.0071.

Turning to `O=C1CC[C@]23/C=C/C(=O)NCCCCNCCCNC(=O)/C=C/c4ccc(c2c4)O[C@@H]3C1`, the cell viability came to 1.03 ± 0.014 in assay [1], 1.06 ± 0.057 in assay [2] and 1.01 ± 0.024 in assay [3]. Further, the “TCF/Wnt firefly luciferase reporter signal” value in assay [4] is 1.01 ± 0.056; in assay [5], 1.04 ± 0.042.

For `NS(=O)(=O)c1cc2c(cc1Cl)NC(C1CC3C=CC1C3)NS2(=O)=O` (stereo not given), the cell viability is 0.973 ± 0.052 in assay [1], 0.962 ± 0.0071 in assay [2] and 0.983 ± 0.0042 in assay [3]. Also, the “TCF/Wnt firefly luciferase reporter signal” value was 1.1 ± 0.035 in assay [4] and 0.879 ± 0.04 in assay [5].

Turning to `Cc1cc(C)nc(NS(=O)(=O)c2ccc(N)cc2)n1`, the cell viability in assay [1] amounted to 1.07 ± 0.11; in assay [2] it was 0.975 ± 0.078; in assay [3], 1.03 ± 0.047. The “TCF/Wnt firefly luciferase reporter signal” value came to 1.025 ± 0.0071 in assay [4] and 1.08 ± 0.05 in assay [5].

For the molecule `CC(=O)O[C@H]1CC[C@]2(C)[C@H]3CC=C4[C@@H]5CC(C)(C)CC[C@]5(C)CC[C@@]4(C)[C@]3(C)CC[C@H]2C1(C)C` [beta-AMYRIN ACETATE], the cell viability in assay [1] is 0.982 ± 0.054; in assay [2], 0.965 ± 0.025; in assay [3], 1.03 ± 0.021. The figures for the “TCF/Wnt firefly luciferase reporter signal” value in assay [4] and in assay [5] were 1.145 ± 0.0071 and 1.07 ± 0.014, respectively.

Take `CCCCCCCCCCCCCCCC[N+](C)(C)C`: the cell viability in assay [1] was found to be 0.9465 ± 0.0021; in assay [2], 0.907 ± 0.093; in assay [3], 0.969 ± 0.12. For the same molecule, the “TCF/Wnt firefly luciferase reporter signal” value was found to be 0.754 ± 0.12 in assay [4] and 0.701 ± 0.093 in assay [5].

As to `COC(=O)C1=C(C)NC(C)=C(C(=O)OCCN(C)Cc2ccccc2)C1c1cccc([N+](=O)[O-])c1` (stereo not given), the values for the cell viability in assay [1], in assay [2] and in assay [3] were 0.914 ± 0.074, 1.02 ± 0.1 and 0.98 ± 0.042, respectively. For the same molecule, the entries for the “TCF/Wnt firefly luciferase reporter signal” value in assay [4] and in assay [5] were 0.941 ± 0.13 and 0.951 ± 0.065, respectively.

The values are drawn from the supplement of paper PMC6522484.
